Screening data from PubChem.
DRD3 antagonist = blocks the human D3 dopamine receptor; max response, negative = inhibition, %; D3R cells, DiscoveRx beta-arrestin luminescence, antagonist mode; hits give low values; 360,000 compounds, 2.5% hits; in the data active means max response below about -50%
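Cells plated overnight at 1500 cells/well, then exposed to library compounds with dopamine controls for 90 minutes at 37 degrees C. DiscoveRx reagent added for 30–60 minutes at room temperature; luminescence read, quantitative HTS format.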
D3 ag = D3 dopamine receptor (human) agonism; P35462; D3R DiscoveRx beta-arrestin cells, luminescence, 90 min; max activation, %; 410,000 compounds, 0.58% hits; in the data active means max activation above about 30%
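Cells at 1500/well, incubated overnight, then treated with pinned compounds (dopamine as control) for 90 min at 37 degrees C. DiscoveRx reagent added for 30 - 60 minutes at room temperature; luminescence read.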
D1 ag = agonists of human D1 dopamine receptor; P21728; HEK293 T-REx D1 cells, calcium flux, agonist mode; activation, % at 2 µM; 360,000 compounds, 1% hits; in the data active means activation above about 30%
Target sequence (P21728 whole entry, looked up): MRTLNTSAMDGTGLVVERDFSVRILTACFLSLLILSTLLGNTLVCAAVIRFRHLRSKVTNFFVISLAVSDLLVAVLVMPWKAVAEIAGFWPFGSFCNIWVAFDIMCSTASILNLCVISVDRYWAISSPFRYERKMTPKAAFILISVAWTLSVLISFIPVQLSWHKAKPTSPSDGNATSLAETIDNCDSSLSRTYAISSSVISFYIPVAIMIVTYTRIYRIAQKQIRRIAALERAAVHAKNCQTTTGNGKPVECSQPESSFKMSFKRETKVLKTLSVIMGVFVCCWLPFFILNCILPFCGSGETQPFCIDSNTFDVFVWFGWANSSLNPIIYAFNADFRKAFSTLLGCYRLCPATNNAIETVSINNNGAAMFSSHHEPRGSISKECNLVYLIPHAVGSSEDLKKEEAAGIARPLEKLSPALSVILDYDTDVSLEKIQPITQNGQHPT
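Inducible HEK293 T-REx D1 cells, force-coupled to calcium signalling, were plated at 4000 cells/well with tetracycline and held overnight at 30 C. After no-wash calcium dye loading, compound-evoked calcium rise over 180 s flagged agonists.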
D1 PAM = human D1 dopamine receptor positive modulation; HEK293 TREx D1 cells, calcium flux, dopamine EC20 potentiation; potentiation, % at 10 µM; 360,000 compounds, 0.036% hits; AID 504651; in the data active means potentiation above about 30%
D1 antag = antagonists of human D1 dopamine receptor; 360,000 compounds, 3.2% hits; AID 504652; HEK293 TREx D1 cells, calcium flux, dopamine EC80; hits give low values; P21728; activity change, negative = inhibition, % at 10 µM; in the data active means activity change below about -30%
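Allosteric or orthosteric antagonism assessed as attenuation of the calcium response to EC80 dopamine, added 180 s after compound, in induced HEK293 Trex D1 cells loaded with no-wash calcium dye.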
Large screens that a line does not name were inactive. Compounds with a hit are over-represented: about 6.1% of the library has one in this group of screens.

COc1cc(/C=C2\CCCc3c2nc2ccccc2c3C(=O)O)cc([N+](=O)[O-])c1O	DRD3 antagonist -100 (no result: D1 PAM)
CC(=O)Nc1cc[n+](CC(=O)c2ccc(Cl)cc2)cc1	D1 antag -33
O=C(NCc1ccncc1)c1nc(-c2ccc(C(F)(F)F)cc2)no1	D1 antag -39
O=C(NN1C(=O)/C(=C/c2ccc(O)cc2)SC1=S)c1ccccc1O	D1 ag 67
COc1ccc(NS(=O)(=O)c2cccc(NC(=O)c3ccccn3)c2)cc1	none
COCCN(C(=O)CCC(=O)Nc1nccs1)C(C(=O)NC(C)(C)C)c1ccc(C)cc1 (stereo unspecified)	D3 ag 38
Cc1ccc(S(=O)(=O)c2cn(CC(=O)Nc3ccc(F)cc3)c3cc4c(cc3c2=O)OCO4)cc1	none (no result: DRD3 antagonist)
CC1CCCC(NC(=S)Nc2ccc(SC(F)F)cc2)C1C (stereo unspecified)	D1 antag -44
CC1CC(C)CN(S(=O)(=O)c2ccc3c(c2)CC(C)N3C(=O)C2CCC2)C1 (stereo unspecified)	none
COCCCNc1ncnc2c1[nH]c1ccccc12	none (no result: DRD3 antagonist, D3 ag)
O=C(Cc1coc2cc3c(cc12)CCC3)NC1CCCCCCC1	D1 antag -50.9
CCc1ccc(Nc2n[n+](-c3ccccc3)c(/C=C/c3ccccc3)s2)cc1	none (no result: DRD3 antagonist, D3 ag)
COc1ccc2sc(N(Cc3cccnc3)C(=O)CCc3ccccc3)nc2c1	D1 ag 34 (no result: DRD3 antagonist, D1 antag)
COc1ccc(-c2c(C#N)c(SCC(=O)Nc3ccccc3C)nc(C)c2C(=O)Nc2ccccc2)cc1OC	none (no result: DRD3 antagonist)
CCN1CCCC1CNc1ccc(S(C)(=O)=O)cc1[N+](=O)[O-] (stereo unspecified)	DRD3 antagonist -54
CN(C)CCCN(C(=O)CCc1ccccc1)c1nc2ccc(F)cc2s1	D1 ag 32
Cc1cc(C)nc(Nc2n[nH]c(COc3ccc(Cl)cc3)n2)n1	D1 ag 34
CCc1ccccc1Nc1cc(C(=O)NCCc2ccccc2)c2ccccc2n1	none (no result: DRD3 antagonist)
CC(C)C(NC(=O)c1ccccc1Cl)C(=O)OCc1nc2scc(-c3ccccc3Cl)c2c(=O)[nH]1 (stereo unspecified)	none
COc1ccc(OC)c(-c2cc(C(=O)Nc3cccc(Cl)c3C)no2)c1	D1 antag -40.4 (no result: DRD3 antagonist)
O=[N+]([O-])c1ccc(/C=N/n2c(-c3cccnc3)n[nH]c2=S)cc1	DRD3 antagonist -56.0
COc1ccc(OC)c(C(=O)c2ccccc2)c1	none
CCOc1ccc(-c2c(C(=O)N/N=C/c3ccco3)nnn2-c2nonc2N)cc1	none
CCOC(=O)CCc1c(C(=O)OCC)[nH]c(CC)c1C(=O)OCc1ccccc1	D3 ag 31.4
CC(=O)N(CCCN(C)C)Cc1ccccn1	D3 ag 44.2
Cc1cccc(N2C(=O)N(c3ccccc3C)C3CS(=O)(=O)CC32)c1 (stereo unspecified)	DRD3 antagonist -53
COC(=O)CCn1cnc2onc(-c3cc(F)cc(F)c3)c2c1=O	none (no result: DRD3 antagonist)
Cc1cccc(NC(=O)c2cc(S(=O)(=O)N(C)c3ccc(F)cc3)ccc2Cl)n1	DRD3 antagonist -57
CCCCOC(=O)Nc1cc(Cl)ccc1C	none
CCCC(=O)OCc1cnc(C)c2oc(=O)c(C(=O)Nc3ccc(F)cc3C)cc12	none (no result: DRD3 antagonist)
Cc1ccc(NC(=S)NNC(=S)Nc2cccc(C(F)(F)F)c2)cc1	none
Cc1c(C(=O)O)oc2ccc(S(=O)(=O)N3CCCC3)cc12	none
CNc1nc(Oc2ccccc2C(=O)OC)nc(SC)n1	D1 antag -40
Oc1ccc(CN2CCN(Cc3ccccc3)CC2)c2cccnc12	DRD3 antagonist -58
Cc1ccc2ncc3c(-c4ccc(F)cc4)nn(-c4cccc(F)c4)c3c2c1	none (no result: DRD3 antagonist)
Cc1cccc(C)c1NC(=O)Cn1c(=O)n(Cc2ccco2)c(=O)c2ccc(C(=O)NC3CCCC3)cc21	none (no result: DRD3 antagonist)
COc1cccc(C(O)c2nc(-c3ccccc3C)cs2)c1 (stereo unspecified)	none (no result: D1 ag, D1 PAM, D1 antag)
O=C(CCCc1ccccc1)NC1CC(=O)N(c2ccc(F)cc2)C1 (stereo unspecified)	none (no result: DRD3 antagonist, D1 antag)
